Assay results as given in PubChem BioAssay (NCI).
The panel holds about 83,000 compounds, 20% with a hit somewhere; the sample as a whole holds those more often.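 Assay: single dose, 48 h. Readout: percent growth (0 = no net growth; negative = cell death). Active: <10.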 Values without a mark were called inactive. Calls of active or inactive are those of the source.

Test system: U251 CNS
Test: NCI-60 one-dose screen, 48 h (100 = growth as untreated, 0 = no growth, -100 = all killed)
Conditions: 10 µM unless noted

Compound	growth
O=[N+]([O-])c1ccc(N/N=C/c2c(O)ccc3ccccc23)nc1	35.8%
COc1cc(/C=C/c2nnc(-c3cc(-c4ccccc4)n[nH]3)o2)cc(OC)c1OC	108%
COc1cc2c(-c3nc4cc(Cl)c(F)cc4s3)cc(=O)oc2c(C)c1OC	-92.3% (active)
COc1cccc(-c2nnc(N)o2)c1	97.8%
CSc1nc2c(c(=O)n1C)C(c1ccccc1)C1=C(N2)/C(=C/c2ccccc2)CCC1 (stereo not given)	48.8%
CCCCCCC/C(=N\N=C(N)N)c1ccc(O)cc1	30.7%
CCOC(=O)c1c(NC(=O)C2CCCCC2C(=O)O)sc2c1CCCC2 (stereo not given)	99.1%
C[N+]1(CCC[N+]2(C)C[C@@H]3[C@H](C2)[C@@H]2C=C[C@H]3C2)CCOCC1 (stereo not given in full)	109%
O=C(CCc1nnc(SCc2ccccc2)s1)c1nc2ccccc2[nH]1	89.6%
c1csc([C@@H]2C[C@@H]3Cc4ccc5ccccc5c4N2O3)c1	96.8%
O=C1/C(=C/c2ccc([N+](=O)[O-])s2)Oc2ccc(Br)cc21	-87.9% (active)
CCCCCCC(C)(O)c1ccccc1 (stereo not given)	109%
CCOC(Cc1c(N)[nH]c(=S)[nH]c1=O)OCC	103%
CCN1C2=C(SC(=S)C1=C1SC(C(=O)OC)=C(C(=O)OC)S1)SC(=Nc1ccc(OC)cc1)C2=O	-32.5% (active)
CCOc1nc(-c2ccccc2)cc2c(O)c(-c3nnco3)[nH]c(=O)c12	32.7%
COc1cccc2c1O/C(=C\c1c([N+](=O)[O-])ncn1C)C2=O	97.4%
CCCc1cc(=O)n2c(C(=O)Nc3ccccc3OC)c(C(=O)Nc3ccc(F)cc3)sc2n1	14.7% [30 µM]
C=Cc1nn2c(CCC(=O)c3nc4ccccc4[nH]3)nnc2s1	104%
CCOC(=O)C(C(C)=O)c1nc2sc3cc(Cl)ccc3n2c(=N)c1C#N (stereo not given)	86.2%

Compound	growth
COc1ccc2nccc(/C=C/c3ccnc4ccc(OC)cc34)c2c1	107%
COc1ccc(-c2c(-c3cc(OC)c(OC)c(OC)c3)noc2N)cc1	22.2%
COc1ccc(-c2cc(C(=O)Nc3nc4cc(C)c(C)cc4s3)nc3cc(-c4ccccc4)nn23)cc1OC	111%
COc1ccc(-c2cc(Cc3cccs3)c(=O)n(Cn3ccc4ccccc43)n2)cc1	104%
COc1ccc(-c2cc(Cc3cccs3)c(=O)n(Cn3cncn3)n2)cc1	97.2%
Cn1c(=O)c2c(nc(Br)n2CCC(=O)Nc2ccc(F)cc2)n(C)c1=O	96.7%
COc1ccc(/C=C/C(=O)Nc2cccnc2Nc2ccc(F)cc2)cc1	93.4%
O=C1NCC(Nc2ccc(Br)cc2Cl)C(=O)N1 (stereo not given)	123%
CC/C=C\C=C/C(=O)N/C=C/CC1Cc2cccc(O)c2C(=O)O1 (stereo not given)	57.7%
Cc1cc(C)c2c(c1)N1OC(C2)C[C@H]1/C=C/c1ccccc1 (stereo not given in full)	107%
Cc1cc(=O)n2n1-c1ccc(Cl)cc1NC(=O)C2	95.2%
CC[C@H](C)C(=O)O[C@H]1C[C@@H](C)C=C2C=C[C@H](C)[C@H](CC[C@@H]3C[C@@H](O)CC(=O)O3)[C@H]21	25.2%
O=C1/C(=C/c2ccc([N+](=O)[O-])o2)Oc2ccc(Br)cc21	93.6%
O=C1NCN(c2ccccc2)C12CCN(CCCC(c1ccc(F)cc1)c1ccc(F)cc1)CC2	55.2%
N#Cc1cnc2cc(OC[C@H](O)CO)c(NC(=O)CC3CSSC3)cc2c1Nc1ccc(OCc2cccc(F)c2)c(Cl)c1	-69.2% (active)
COc1ccc(OC)c2c1[nH]c(=O)c1c3ccccc3cn21	-97% (active)
COc1cc(C2CC(=O)Nc3c2cc(Br)c2ccccc32)cc(Br)c1OC (stereo not given)	17.2%
COC(=O)CCC1=C(C)/C(=C/c2[nH]c(-c3ccc[nH]3)cc2OC)N=C1C	-1.49% (active)

Test system: PC-3 prostate
Test: as above
Conditions: 10 µM unless noted

Compound	growth
COc1cc2c(-c3nc4cc(Cl)c(F)cc4s3)cc(=O)oc2c(C)c1OC	19.2%
CSc1nc2c(c(=O)n1C)C(c1ccccc1)C1=C(N2)/C(=C/c2ccccc2)CCC1 (stereo not given)	48.1%
CCCCCCC/C(=N\N=C(N)N)c1ccc(O)cc1	24.6%
CCOC(=O)c1c(NC(=O)C2CCCCC2C(=O)O)sc2c1CCCC2 (stereo not given)	101%
O=C1/C(=C/c2ccc([N+](=O)[O-])s2)Oc2ccc(Br)cc21	-62.3% (active)
CCOC(Cc1c(N)[nH]c(=S)[nH]c1=O)OCC	95.3%
CCN1C2=C(SC(=S)C1=C1SC(C(=O)OC)=C(C(=O)OC)S1)SC(=Nc1ccc(OC)cc1)C2=O	2.92% (active)
CCOc1nc(-c2ccccc2)cc2c(O)c(-c3nnco3)[nH]c(=O)c12	43.4%
COc1cccc2c1O/C(=C\c1c([N+](=O)[O-])ncn1C)C2=O	-29.8% (active)
C=Cc1nn2c(CCC(=O)c3nc4ccccc4[nH]3)nnc2s1	98%
COc1ccc(-c2c(-c3cc(OC)c(OC)c(OC)c3)noc2N)cc1	21.8%
Cn1c(=O)c2c(nc(Br)n2CCC(=O)Nc2ccc(F)cc2)n(C)c1=O	95.9%
Cc1cc(=O)n2n1-c1ccc(Cl)cc1NC(=O)C2	89.8%
CC[C@H](C)C(=O)O[C@H]1C[C@@H](C)C=C2C=C[C@H](C)[C@H](CC[C@@H]3C[C@@H](O)CC(=O)O3)[C@H]21	33.9%
O=C1/C(=C/c2ccc([N+](=O)[O-])o2)Oc2ccc(Br)cc21	91.3%
O=C1NCN(c2ccccc2)C12CCN(CCCC(c1ccc(F)cc1)c1ccc(F)cc1)CC2	96.3%
N#Cc1cnc2cc(OC[C@H](O)CO)c(NC(=O)CC3CSSC3)cc2c1Nc1ccc(OCc2cccc(F)c2)c(Cl)c1	-100% (active)
COc1cc(C2CC(=O)Nc3c2cc(Br)c2ccccc32)cc(Br)c1OC (stereo not given)	39%
